Hit rate of the full screen: of about 5,500 compounds, about 2,000 (36%) were called active. About 18% were inconclusive and are not listed. No stated cut-off is given here; in the data, active means normalized growth mostly below about 0.91 (no sharp cut-off); inconclusive means no clear call, values can overlap the other calls; inactive means mostly above about 0.92. The list shows a part of the results.
Assay: chemical genetic growth profiling, strain panel (AID 1159580);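 further: tested at 20 µM; growth read once vehicle control cultures reached saturation at 30 °C; 1 = growth at the plate median or of vehicle wells; lower values mean less growth of the strain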
Settings: growth OD

Measured: normalized growth

COc1cc(NS(=O)(=O)c2ccc(N)cc2)nc(OC)n1
inactive: S. cerevisiae deletion strains, locus YJR066W, strain TOR1, hits give low values 0.933 | S. cerevisiae deletion strains, locus YKL009W, strain mrt4, hits give low values 0.985 | S. cerevisiae deletion strains, locus YKL068W, hits give low values 0.984 | S. cerevisiae deletion strains, locus YKL085W, strain MDH1 (second series), hits give low values 0.991 | S. cerevisiae deletion strains, locus YKL085W, strain MDH1, hits give low values 0.991 | S. cerevisiae deletion strains, locus YKL160W, strain elf1, hits give low values 0.969 | S. cerevisiae deletion strains, locus YKL190W, strain CNB1, hits give low values 0.999 | S. cerevisiae deletion strains, locus YKR001C, strain vps1, hits give low values 1 | S. cerevisiae deletion strains, locus YKR026C, strain gcn3, hits give low values 0.973 | S. cerevisiae deletion strains, locus YKR091W, strain srl3, hits give low values 0.982 | S. cerevisiae deletion strains, locus YLL001W, strain dnm1, hits give low values 0.982 | S. cerevisiae deletion strains, locus YLL026W, hits give low values 0.992 | S. cerevisiae deletion strains, locus YLL041C, strain sdh2, hits give low values 0.992 | S. cerevisiae deletion strains, locus YLR027C, strain aat2, hits give low values 0.988 | S. cerevisiae deletion strains, locus YLR039C, strain RIC1, hits give low values 0.997 | S. cerevisiae deletion strains, locus YLR058C, strain SHM2, hits give low values 0.982 | S. cerevisiae deletion strains, locus YLR102C, strain apc9, hits give low values 0.985 | S. cerevisiae deletion strains, locus YLR113W, strain HOG1, hits give low values 0.961 | S. cerevisiae deletion strains, locus YLR221C, strain rsa3, hits give low values 0.986 | S. cerevisiae deletion strains, locus YLR258W, strain gsy2, hits give low values 0.979 | S. cerevisiae deletion strains, locus YLR262C, strain YPT6 (second series), hits give low values 0.952 | S. cerevisiae deletion strains, locus YLR262C, strain YPT6, hits give low values 0.97 | S. cerevisiae deletion strains, locus YLR268W, strain sec22, hits give low values 0.98 | S. cerevisiae deletion strains, locus YLR320W, strain mms22, hits give low values 0.972 | S. cerevisiae deletion strains, locus YLR330W, strain CHS5, hits give low values 0.984 | S. cerevisiae deletion strains, locus YLR342W, strain FKS1 (second series), hits give low values 0.95 | S. cerevisiae deletion strains, locus YLR342W, strain FKS1, hits give low values 0.986 | S. cerevisiae deletion strains, locus YLR357W, strain rsc2, hits give low values 0.921 | S. cerevisiae deletion strains, locus YLR370C, strain arc18, hits give low values 0.977 | S. cerevisiae deletion strains, locus YLR371W, strain rom2, hits give low values 0.982 | S. cerevisiae deletion strains, locus YLR384C, strain iki3, hits give low values 0.97 | S. cerevisiae deletion strains, locus YLR418C, strain cdc73, hits give low values 0.969 | S. cerevisiae deletion strains, locus YML016C, strain PPZ1, hits give low values 0.983 | S. cerevisiae deletion strains, locus YML032C, strain rad52, hits give low values 0.983 | S. cerevisiae deletion strains, locus YML120C, strain ndi1, hits give low values 0.972 | S. cerevisiae deletion strains, locus YML124C, strain tub3, hits give low values 0.988 | S. cerevisiae deletion strains, locus YMR058W, strain fet3, hits give low values 0.996 | S. cerevisiae deletion strains, locus YMR078C, strain ctf18, hits give low values 0.984 | S. cerevisiae deletion strains, locus YMR125W, strain sto1, hits give low values 0.978 | S. cerevisiae deletion strains, locus YMR129W, hits give low values 0.983 | S. cerevisiae deletion strains, locus YMR205C, strain PFK2, hits give low values 0.971 | S. cerevisiae deletion strains, locus YMR223W, strain ubp8, hits give low values 0.987 | S. cerevisiae deletion strains, locus YMR231W, strain pep5, hits give low values 0.982 | S. cerevisiae deletion strains, locus YMR307W, strain GAS1, hits give low values 0.933 | S. cerevisiae deletion strains, locus YNL067W, strain RPL9B, hits give low values 1.01 | S. cerevisiae deletion strains, locus YNL071W, strain lat1, hits give low values 0.975 | S. cerevisiae deletion strains, locus YNL153C, strain GIM3, hits give low values 1.04 | S. cerevisiae deletion strains, locus YNL183C, strain NPR1, hits give low values 0.943 | S. cerevisiae deletion strains, locus YNL209W, strain ssb2, hits give low values 0.97 | S. cerevisiae deletion strains, locus YNL233W, strain BNI4, hits give low values 1 | S. cerevisiae deletion strains, locus YNL248C, strain rpa49, hits give low values 0.969 | S. cerevisiae deletion strains, locus YNL250W, strain rad50, hits give low values 0.988 | S. cerevisiae deletion strains, locus YNL271C, strain bni1, hits give low values 0.978 | S. cerevisiae deletion strains, locus YNL298W, strain CLA4, hits give low values 0.962 | S. cerevisiae deletion strains, locus YNL307C, strain MCK1, hits give low values 0.981 | S. cerevisiae deletion strains, locus YNL322C, strain KRE1 (second series), hits give low values 0.976 | S. cerevisiae deletion strains, locus YNL322C, strain KRE1, hits give low values 0.996 | S. cerevisiae deletion strains, locus YNR049C, strain mso1, hits give low values 0.979 | S. cerevisiae deletion strains, locus YNR052C, strain pop2, hits give low values 0.986 | S. cerevisiae deletion strains, locus YOL006C, strain TOP1, hits give low values 1.05 | S. cerevisiae deletion strains, locus YOL012C, strain htz1 0.758 | S. cerevisiae deletion strains, locus YOL147C, strain pex11, hits give low values 0.978 | S. cerevisiae deletion strains, locus YOR001W, strain rrp6, hits give low values 0.988 | S. cerevisiae deletion strains, locus YOR061W, strain CKA2, hits give low values 0.977 | S. cerevisiae deletion strains, locus YOR069W, strain VPS5, hits give low values 0.985 | S. cerevisiae deletion strains, locus YOR070C, strain gyp1, hits give low values 0.981 | S. cerevisiae deletion strains, locus YOR080W, strain dia2, hits give low values 0.966 | S. cerevisiae deletion strains, locus YOR083W, strain WHI5, hits give low values 0.981 | S. cerevisiae deletion strains, locus YOR106W, strain vam3, hits give low values 0.977 | S. cerevisiae deletion strains, locus YOR136W, strain idh2, hits give low values 0.991 | S. cerevisiae deletion strains, locus YOR144C, strain elg1, hits give low values 0.992 | S. cerevisiae deletion strains, locus YOR184W, strain ser1, hits give low values 0.991 | S. cerevisiae deletion strains, locus YOR231W, strain MKK1, hits give low values 0.968 | S. cerevisiae deletion strains, locus YOR265W, strain rbl2, hits give low values 0.992 | S. cerevisiae deletion strains, locus YOR270C, strain vph1, hits give low values 0.965 | S. cerevisiae deletion strains, locus YOR290C, strain snf2, hits give low values 0.991 | S. cerevisiae deletion strains, locus YOR316C, strain cot1, hits give low values 0.988 | S. cerevisiae deletion strains, locus YPL051W, strain arl3, hits give low values 0.973 | S. cerevisiae deletion strains, locus YPL055C, strain LGE1, hits give low values 1.03 | S. cerevisiae deletion strains, locus YPL078C, strain atp4, hits give low values 0.965 | S. cerevisiae deletion strains, locus YPL106C, strain sse1, hits give low values 0.976 | S. cerevisiae deletion strains, locus YPL240C, strain hsp82, hits give low values 0.98 | S. cerevisiae deletion strains, locus YPL241C, strain CIN2, hits give low values 0.994 | S. cerevisiae deletion strains, locus YPL256C, strain CLN2, hits give low values 0.966 | S. cerevisiae deletion strains, locus YPR119W, strain clb2, hits give low values 0.989 | S. cerevisiae deletion strains, locus YPR141C, strain kar3, hits give low values 0.982 | S. cerevisiae deletion strains, locus YPR163C, strain tif3, hits give low values 0.973 | S. cerevisiae deletion strains, locus YPR167C, strain met16, hits give low values 0.986 | S. cerevisiae deletion strains, strain wtn01, hits give low values 0.981 | S. cerevisiae strains, strain wild type, hits give low values 0.991

Source: PubChem BioAssay AID1159580 (chemical genetic matrix, 2015)
